Experimental data published in PubChem BioAssay (EPA / NIEHS).
Calls of active or inactive are those of the source. The calls were made as follows: active = hit-call score of the fitted dose curve at least 0.9, where 1 is the maximum; inactive = score below 0.9.

Assay: CCTE_Shafer_MEA_acute_network_burst_percentage: CCTE's Neural Acute Assay for Percentage of Network Bursts, Shafer Lab (AID 2284022);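 also: curves fitted for loss so actives lower network burst percentage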
Method: CCTE_Shafer_MEA_acute assay is conducted using Axion Biosystems 48 well microelectrode array (MEA) plates and Maestro recording system. Each well of the MEA plate contains a grid of 16 microelectrodes embedded in the culture surface. Electrically active cells, such as neurons, can be cultured over the electrodes, and electrical activity in these cells can be recorded extracellularly. The spontaneous firing of neurons is captured from each electrode on a microsecond timescale providing both temporally and spatially precise data. […] The CCTE_Shafer_MEA_acute assay uses primary cultures of rat cortical neurons. As these cultures mature over time, neural networks develop functional activity and form cohesive networks in which electrical activity can be highly coordinated. Baseline 40-minute recordings are made on days post-plating 13 or 15, followed by a secondary 40-minute recording after chemical exposure.CCTE_Shafer_MEA_acute_network_burst_percentage is a component of the CCTE_Shafer_MEA_acute assay. It measures the percent of spikes (action potential firings) in network bursts (temporally-clustered groups of spikes across multiple electrodes) as the number of spikes occuring in network bursts divided by the total number of spikes during a recording in a microelectrode array (MEA) using Axion Biosystems Maestro 768 channel amplifier with the AxIS adaptive spike detector. The recordings before and after chemical treatment are used to calculate a percent change in the network burst percentage in each well.Data from the assay component CCTE_Shafer_MEA_acute_network_burst_percentage was analyzed into 1 assay endpoint. This assay endpoint, CCTE_Shafer_MEA_acute_network_burst_percentage, was analyzed in the negative analysis fitting direction relative to DMSO as the negative control and baseline of activity. Using a type of functional reporter, gain or loss-of-signal activity can be used to understand electrical activity.
Spontaneous activity in the cortical cultures was recorded using an Axion Biosystems Maestro 768 channel amplifier and Axion Integrated Studios (AxIS) v1.8 (or later) software. The amplifier recorded from all channels simultaneously (gain = 1200 x; sampling rate = 12.5 kHz/channel): raw signals were filtered with a Butterworth band-pass filter (300-5000 Hz), which filters out slower local field potentials leaving only fast potentials, i.e., "spikes", arising from extracellular currents associated with action potentials (Pine 2006; Wheeler and Nam 2011). On-line spike detection of filtered signals was conducted with the AxIS adaptive spike detector, using a threshold of 8x the root mean squared (rms) noise on each channel. Any electrodes with rms noise levels greater than 5 uV were grounded (e.g., no data were recorded). Once grounded, an electrode was grounded for the duration of the experiment. All recordings were conducted at 37 C. Wells were deemed usable if on the day of the exposure >/= 10 electrodes were active (defined as >/= 5 spikes/min). On DIV 13 or 15, a minimum of three wells from one cortical culture preparation were treated with each compound (0.03-40 uM). Prior to recording baseline activity, each mwMEA plate was placed in the Maestro at 37 C and allowed to sit for 20 min while firing rates stabilized. Baseline activity (40 min) was recorded before the addition of each compound. An additional 40 min of spontaneous activity was recorded in the presence of each compound. Changes in network parameters relative to baseline were assessed following compound treatment.

| SMILES | AC50 | outcome |
| --- | --- | --- |
| CC/C(=C(/CC)c1ccc(O)cc1)c1ccc(O)cc1 | 10.5 µM (active) |  |
| CN(C)c1ccc(C(=C2C=CC(=[N+](C)C)C=C2)c2ccc(N(C)C)cc2)cc1 | 2.27 µM (active) |  |
| Cc1cc2c(cc1C(F)(F)F)N(C(=O)Nc1ccc(Oc3cccnc3C)nc1)CC2 |  | inactive |
| COc1cc(C(=O)NC2CCN(C)CC2)ccc1Nc1ncc2c(n1)N(C1CCCC1)CC(F)(F)C(=O)N2C | 10.5 µM (active) |  |
| O=C(O)c1ccccc1-n1cc(C(=O)O)c(=O)c2cc(Nc3c(F)cc(F)cc3Cl)c(Cl)cc21 |  | inactive |
| OC12N=C(c3ccccc3)SC1Cc1cc(Cl)ccc12 (stereo unspecified) |  | inactive |
| CN(C)C(=O)C1(N2CCCCC2)CCN(CC[C@@]2(c3ccc(Cl)c(Cl)c3)CN(C(=O)c3ccccc3)CCO2)CC1 | 17.8 µM (active) |  |
| CCCCCCCCCCCCO | 25.8 µM (active) |  |
| CN1C(=O)CC[C@H]1c1cccnc1 |  | inactive |
| CC(C)(c1cc(Br)c(O)c(Br)c1)c1cc(Br)c(O)c(Br)c1 |  | inactive |
| CC(O)CC(C)(C)O (stereo unspecified) |  | inactive |
| COc1cccc([C@H](O)C2CCN(CCc3ccc(F)cc3)CC2)c1OC |  | inactive |
| O=c1[nH]sc2ccccc12 | 7.94 µM (active) |  |
| CC(C)(C)c1cc(/C=C2\SC(N)=NC2=O)cc(C(C)(C)C)c1O |  | inactive |
| CCCCCCCCOC(=O)c1cc(O)c(O)c(O)c1 | 9.35 µM (active) |  |
| Clc1ccccc1C(c1ccccc1)(c1ccccc1)n1ccnc1 | 5 µM (active) |  |

| SMILES | AC50 | outcome |
| --- | --- | --- |
| CCN(CC)C(=O)c1cc(S(=O)(=O)Cc2ccccc2)c(N2CCC(c3ccccc3)CC2)cc1N(CC)CCN(C)C | 13.3 µM (active) |  |
| CC(=O)N1CCN(c2ccc(OC[C@H]3CO[C@](Cn4ccnc4)(c4ccc(Cl)cc4Cl)O3)cc2)CC1 |  | inactive |
| NC(=O)c1nc(-c2cccc(-c3cc(F)ccc3OCC(F)(F)C(F)(F)F)c2)n[nH]1 |  | inactive |
| CC[C@@H]1C[C@H](N(Cc2cc(C(F)(F)F)cc(C(F)(F)F)c2)C(C)=O)c2cc(C(F)(F)F)ccc2N1C(=O)OC(C)C |  | inactive |
| Cc1c2ccccc2c(C)c2c1ccc1ccccc12 |  | inactive |
| CCN(Cc1cccc(S(=O)(=O)O)c1)c1ccc(C(=C2C=CC(=[N+](CC)Cc3cccc(S(=O)(=O)O)c3)C=C2)c2ccccc2S(=O)(=O)[O-])cc1 |  | inactive |
| CCCCOC(=O)c1ccc(O)cc1 |  | inactive |
| CN(C[C@@H](CC[N+]12CCC(C3CCCCC3)(CC1)CC2)c1ccc(Cl)c(Cl)c1)C(=O)c1cc(C(F)(F)F)cc(C(F)(F)F)c1 | 8.37 µM (active) |  |
| C[C@]12CC[C@@H]3c4ccc(O)cc4CC[C@H]3[C@@H]1CC[C@H]2O |  | inactive |
| c1ccc2n[nH]nc2c1 |  | inactive |
| CO[C@H]1/C=C/O[C@@]2(C)Oc3c(C)c(O)c4c(O)c(c(/C=N/N5CCN(C)CC5)c(O)c4c3C2=O)NC(=O)/C(C)=C\C=C\[C@H](C)[C@H](O)[C@@H](C)[C@@H](O)[C@@H](C)[C@H](OC(C)=O)[C@@H]1C |  | inactive |
| NCc1cccc(C2CCN(C(=O)c3ccc(C#Cc4ccccc4F)o3)CC2)c1 | 31.4 µM (active) |  |
| Cc1cn([C@H]2C[C@H](N=[N+]=[N-])[C@@H](CO)O2)c(=O)[nH]c1=O |  | inactive |
| O=C1O[C@H]([C@@H](O)CO)C(O)=C1O |  | inactive |
| CC1=CC(=O)/C(=C(/C)O)C(=O)O1 |  | inactive |
